Measured values taken from PubChem BioAssay (NCI).
Compounds without any hit were thinned out: in the full panel of roughly 83,000, 20% have a hit.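 Plates (96-well) were seeded with cells, treated with compound at one concentration, and incubated for 48 hours before percent growth was determined.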 Activity calls are given as the source filed them. How the source made its calls: active means growth percent below 10; inactive means the rest.

Columns and labels:
Assay in all cases: NCI-60 one-dose screen, 48 h (100 = growth as untreated, 0 = no growth, -100 = all killed)
Conditions in all cases: 10 µM unless noted
SR leukemia = test system: SR leukemia
RPMI-8226 leukemia = test system: RPMI-8226 leukemia
OVCAR-8 ovarian = test system: OVCAR-8 ovarian
OVCAR-5 ovarian = test system: OVCAR-5 ovarian
OVCAR-4 ovarian = test system: OVCAR-4 ovarian
SK-OV-3 ovarian = test system: SK-OV-3 ovarian
IGROV1 ovarian = test system: IGROV1 ovarian
OVCAR-3 ovarian = test system: OVCAR-3 ovarian
HS 578T breast = test system: HS 578T breast
NCI/ADR-RES ovarian = test system: NCI/ADR-RES ovarian
T-47D breast = test system: T-47D breast
BT-549 breast = test system: BT-549 breast
SW-620 colon = test system: SW-620 colon
MCF7 breast = test system: MCF7 breast
HCT-116 colon = test system: HCT-116 colon
HCC-2998 colon = test system: HCC-2998 colon
KM12 colon = test system: KM12 colon
MDA-MB-435 melanoma = test system: MDA-MB-435 melanoma

Measured: growth

Nc1n[nH]c2cccc(C#Cc3cccc(C(=O)Nc4ccc(Cl)c(C(F)(F)F)c4)c3)c12
inactive: SR leukemia 56% | RPMI-8226 leukemia 53.1% | OVCAR-8 ovarian 65.8% | OVCAR-5 ovarian 43.4% | OVCAR-4 ovarian 56.2% | SK-OV-3 ovarian 106% | IGROV1 ovarian 35.8% | OVCAR-3 ovarian 81.6% | HS 578T breast 53.3% | NCI/ADR-RES ovarian 62.2% | T-47D breast 33.5% | BT-549 breast 78.3% | SW-620 colon 61.8% | MCF7 breast 50.2% | HCT-116 colon 28.5% | HCC-2998 colon 49.4% | KM12 colon 59.4%

CCOC(=O)C1=C(c2ccccc2)N=C2SC=C(c3cccc([N+](=O)[O-])c3)N2C1c1ccc(O)cc1 (configuration not stated)
inactive: SR leukemia 109% | RPMI-8226 leukemia 98% | OVCAR-8 ovarian 97.9% | OVCAR-5 ovarian 100% | OVCAR-4 ovarian 106% | SK-OV-3 ovarian 102% | IGROV1 ovarian 95.5% | OVCAR-3 ovarian 101% | HS 578T breast 102% | NCI/ADR-RES ovarian 99.3% | T-47D breast 93.5% | BT-549 breast 95.1% | SW-620 colon 97.6% | MCF7 breast 95.1% | HCT-116 colon 100% | HCC-2998 colon 101% | KM12 colon 99.7%

O=C(O)/C=C\C(=O)Nc1ccc2c(c1)Cc1cc(F)ccc1-2
inactive: SR leukemia 106% | RPMI-8226 leukemia 97.6% | OVCAR-8 ovarian 105% | OVCAR-5 ovarian 107% | OVCAR-4 ovarian 100% | SK-OV-3 ovarian 94.2% | IGROV1 ovarian 95.5% | OVCAR-3 ovarian 106% | HS 578T breast 126% | NCI/ADR-RES ovarian 102% | T-47D breast 84.6% | BT-549 breast 111% | SW-620 colon 110% | MCF7 breast 93.3% | HCT-116 colon 92.1% | HCC-2998 colon 97.6% | KM12 colon 101%

CN1CCN(Cc2ccc(NC(=O)c3cncc(C#Cc4c(N)ncc5c(F)cccc45)c3)cc2C(F)(F)F)CC1
active: SR leukemia -49% | RPMI-8226 leukemia -26.5% | OVCAR-8 ovarian -72.8% | OVCAR-5 ovarian -33.3% | OVCAR-4 ovarian -59.1% | SK-OV-3 ovarian 2.69% | IGROV1 ovarian -69.4% | OVCAR-3 ovarian -84.8% | HS 578T breast -25.8% | NCI/ADR-RES ovarian -45.1% | T-47D breast -25.2% | SW-620 colon -51.9% | MCF7 breast -67.3% | HCT-116 colon -89.1% | KM12 colon -72.9%
inactive: BT-549 breast 12.5%

COc1ccc(-n2c(=O)n(-c3ccc(-c4nc5ccc(F)cc5s4)cc3)c(=O)c3cccnc32)cc1
inactive: SR leukemia 104% | RPMI-8226 leukemia 91.6% | OVCAR-8 ovarian 93.1% | OVCAR-5 ovarian 108% | OVCAR-4 ovarian 104% | SK-OV-3 ovarian 86.6% | IGROV1 ovarian 90.5% | OVCAR-3 ovarian 106% | HS 578T breast 101% | NCI/ADR-RES ovarian 103% | T-47D breast 73.5% | MDA-MB-435 melanoma 102% | SW-620 colon 106% | MCF7 breast 92.2% | HCT-116 colon 91.5% | HCC-2998 colon 91.4% | KM12 colon 102%

NCCCCCNc1noc(Cc2c[nH]c3cc(Br)ccc23)n1
active: RPMI-8226 leukemia 4.37% | SK-OV-3 ovarian -1.93% | OVCAR-3 ovarian -50.2% | NCI/ADR-RES ovarian -13.6%
inactive: SR leukemia 10.5% | OVCAR-8 ovarian 28.4% | OVCAR-5 ovarian 58.1% | OVCAR-4 ovarian 46.8% | IGROV1 ovarian 34.5% | HS 578T breast 19.8% | T-47D breast 25.9% | BT-549 breast 44.9% | SW-620 colon 18.6% | MCF7 breast 21.8% | HCT-116 colon 23% | HCC-2998 colon 64% | KM12 colon 23.9%

C/C(=N\NC(=O)c1ccc(C(C)(C)C)cc1)c1ccc(O)cc1O
inactive: SR leukemia 19.2% | RPMI-8226 leukemia 28.5% | OVCAR-8 ovarian 22.9% | OVCAR-5 ovarian 39.9% | OVCAR-4 ovarian 15% | SK-OV-3 ovarian 27.7% | IGROV1 ovarian 23.8% | HS 578T breast 59.8% | NCI/ADR-RES ovarian 10.3% | T-47D breast 24.4% | BT-549 breast 31.2% | SW-620 colon 29.9% | HCT-116 colon 18.5% | KM12 colon 22.8%
active: OVCAR-3 ovarian 6.18% | MCF7 breast 4.92% | HCC-2998 colon 8.71%

CCCn1cnc2c(c1=N)C(c1ccc(Cl)cc1)c1sc3c(F)cccc3c1O2 (configuration not stated)
inactive: SR leukemia 24.7% | RPMI-8226 leukemia 29.6% | OVCAR-8 ovarian 86.4% | OVCAR-5 ovarian 81.6% | OVCAR-4 ovarian 66.2% | SK-OV-3 ovarian 102% | IGROV1 ovarian 59.5% | OVCAR-3 ovarian 81.4% | HS 578T breast 91.2% | NCI/ADR-RES ovarian 80.7% | T-47D breast 64.6% | BT-549 breast 105% | SW-620 colon 55.5% | MCF7 breast 32.3% | HCT-116 colon 57.8% | KM12 colon 66.6%
active: HCC-2998 colon -20%

CC1=NN(c2cccc(Cl)c2)C(=O)/C1=C\C=C\c1ccccc1
active: OVCAR-8 ovarian 0.373% | OVCAR-4 ovarian -10.4% | NCI/ADR-RES ovarian -17.5% | SW-620 colon 1.26% | HCT-116 colon -89.2%
inactive: SR leukemia 10.6% | RPMI-8226 leukemia 15.4% | OVCAR-5 ovarian 144% | SK-OV-3 ovarian 39.4% | IGROV1 ovarian 45.5% | OVCAR-3 ovarian 104% | HS 578T breast 133% | T-47D breast 36.7% | MDA-MB-435 melanoma 13.6% | MCF7 breast 10.9% | HCC-2998 colon 30.9% | KM12 colon 16.1%
